Structures are written as SMILES. Inconclusive results are not listed. Calls of active or inactive are those of the source. The calls were made as follows: active = hit-call score of the fitted dose curve at least 0.9, where 1 is the maximum; inconclusive = response in the unintended direction; inactive = score below 0.9.

A word on the AC50: it is the concentration at which the activity in the assay is half-maximal.

The target of the experiment is Estrogen receptor (Homo sapiens) (UniProt P03372). The experiment in a line: CCTE_Deisenroth_AIME_384WELL_LUC_Inactive: CCTE's 384-well Estrogen Receptor Transactivation Assay without AIME metabolic competence (ERTA luciferase; metabolism negative), Deisenroth Lab (AID 2284038).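 Also: hits raise estrogen receptor luciferase signal so potencies reflect agonists.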 How it is done: CCTE_Deisenroth_AIME_384WELL (AIME metabolism assay) is a cell-based, single-readout assay that uses VM7Luc4E2, a human mammary gland/breast cell line, with measurements taken at 24 hour after chemical dosing in a 384-well plate.CCTE_Deisenroth_AIME_384WELL_LUC_Inactive is one of four assay components measured or calculated from the CCTE_Deisenroth_AIME_384WELL assay. It is designed to make measurements of luciferase induction, a form of inducible reporter, as detected with bioluminescence signals by luciferase-coupled ATP quantitation technology.CCTE_Deisenroth_AIME_384WELL_LUC_Inactive is a component of the CCTE_Deisenroth_AIME_384WELL assay that measures the effect of retroftting the VM7Luc ERTA assay with the Alginate Immobolization of Metabolic Enzymes (AIME) metabolism method. AIME is optimized to impart phase I hepatic metabolism using phenobarbital/beta-naphthoflavone induced hepatic S9 from male Sprague Dawley rats. Parent chemicals are incubated for 2 hours in the AIME assay prior to transfer to the VM7Luc ERTA assay plate. […] This endpoint evaluates reporter induction in metabolism negative mode. Using a type of inducible reporter in VM7Luc cells, gain-of-signal activity can be used to understand changes in the reporter gene as they relate to xenobiotic metabolism and the gene ESR1. This assay endpoint, CCTE_Deisenroth_AIME_384WELL_LUC_Inactive, was analyzed in the positive analysis fitting direction relative to 17beta-estradiol as the positive control in the ERTA assay. To generalize the intended target to other relatable targets, this assay endpoint is annotated to the nuclear receptor intended target family, where the subfamily is steroidal.
Sequence of Estrogen receptor (Homo sapiens) (P03372 whole entry, looked up): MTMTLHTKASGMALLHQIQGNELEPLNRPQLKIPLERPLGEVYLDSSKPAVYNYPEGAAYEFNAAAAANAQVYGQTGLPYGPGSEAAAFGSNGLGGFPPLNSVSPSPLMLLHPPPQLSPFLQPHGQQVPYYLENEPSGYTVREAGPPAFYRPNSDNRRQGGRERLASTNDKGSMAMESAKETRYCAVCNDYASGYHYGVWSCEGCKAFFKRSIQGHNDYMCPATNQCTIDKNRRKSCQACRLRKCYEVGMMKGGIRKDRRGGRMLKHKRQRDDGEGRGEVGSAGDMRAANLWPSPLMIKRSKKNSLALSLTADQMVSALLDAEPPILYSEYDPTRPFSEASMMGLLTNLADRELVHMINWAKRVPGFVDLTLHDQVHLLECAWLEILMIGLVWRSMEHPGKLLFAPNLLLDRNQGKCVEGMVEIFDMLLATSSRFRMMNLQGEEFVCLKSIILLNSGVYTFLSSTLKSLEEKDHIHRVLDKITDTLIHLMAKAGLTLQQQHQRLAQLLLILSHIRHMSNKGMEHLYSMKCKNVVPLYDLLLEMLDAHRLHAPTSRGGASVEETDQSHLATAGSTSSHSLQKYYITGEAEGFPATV
The AIME procedure consists of a preparative "pre-stamping" step using a barium chloride/poly-L-lysine (PLL) solution followed by "stamping" the lid in alginate-hepatic S9 (metabolism positive) or alginate-water (metabolism negative) to form microspheres. Once stamping is completed, the AIME lids are placed in duplicate microplates (metabolism positive or negative) containing chemical solutions and incubated for two hours to facilitate metabolic reactions. The conditioned medium, containing parent chemical or metabolites, is then transferred to the cell-based VM7Luc Estrogen Receptor Transactivation Assay (ERTA) for 24 hours. A typical experimental design tests a 10-point concentration series (0.002 - 200 uM) for 8 compounds (96-well format)1 or 32 compounds (384-well format)2 in single technical replicate. AIME assay controls include trans-stilbene (bioactivated control) and ethylparaben (bioinactivated control). ERTA assay plate controls include 17-beta estradiol (positive control) and DMSO (solvent control). Experiments typically comprise a minimum of four experimental replicates (n=4).
As for `c1ccc2scnc2c1`, the result was inactive. As to `CC(C)C(=O)c1ccccc1`, the outcome was inactive. As to `[O-]/[N+](=N\O)c1ccccc1`, the AC50 was 59 µM (active).

Consider `CCCCCCCCCCCCN1CCOCC1`, for which the outcome was inactive. Turning to `[Na+]`, the molecule was classed as inactive. As to `CCCCOCCOCCOCCO`, the call was inactive. Regarding `CCC(=O)OC(C)(C)C1CC=C(C)CC1` (stereo not given), the call was inactive. As to `OC[C@H]1O[C@@H](O[C@H]2[C@H](O)[C@@H](O)[C@H](O)O[C@@H]2CO)[C@H](O)[C@@H](O)[C@H]1O`, the molecule was classed as inactive.

For `O=C1OC2(c3ccc(O)cc3Oc3cc(O)ccc32)c2ccccc21`, the call was inactive.

Consider `Cc1cccc(O)c1`, for which the molecule was called inactive. On the same count and under the same terms, next, `CC(=O)CC(=O)N(C)C`: “inactive”; `CCCO`: “inactive”.

Regarding `CCCC1CCC(=O)CC1`, the call was inactive.

As for `C=C(C)C(N)=O`, the molecule was classed as inactive. Take `CCCCOCCOCCO`: the result was inactive. `CC(=O)Oc1c(C)c(C)c2c(c1C)CC[C@@](C)(CCC[C@H](C)CCC[C@H](C)CCCC(C)C)O2`: the outcome was inactive. In the case of `COc1ccc2[nH]cc(CCNC(C)=O)c2c1`, the molecule was classed as inactive. Consider `CC(=O)c1ccc2ccccc2c1`, for which the call was inactive. Consider `O=C(OCc1ccccc1)c1ccccc1O`, for which the AC50 is 46.4 µM (active). With `CC(CCO)CC(C)(C)C` (stereo not given), the outcome was inactive. Same read-out and setting: next, `C=CC(C)CCCC(C)(C)O` (stereo not given): “inactive”. On to `NC(N)=S`, for which the call was inactive. On to `CCCCCCCCOC(=O)c1ccc(O)cc1`, for which the AC50 is 39.7 µM (active). Take `CCC(C)COC(=O)CC(C)C` (stereo not given): the outcome was inactive. Take `CC(=O)OC/C=C(C)/C=C/C=C(C)/C=C/C1=C(C)CCCC1(C)C`: the call was inactive. Regarding `CC(C)(C)C1CCC(O)CC1` (stereo not given), the outcome was inactive. Same read-out and setting: next, `CC(C)N(c1ccccc1)C(C)C`: “inactive”; `CN(C)C(=O)Nc1ccccc1`: “inactive”.

For `CC(=O)C1=C(C)[C@@H]2C[C@@]3(C1)[C@H](C)CC[C@H]3C2(C)C`, the half-maximal activity concentration (AC50) is 0.000263 µM (active). Regarding `C1CCCNCC1`, the molecule was called inactive.

Values taken from PubChem BioAssay (EPA / NIEHS).
